Assay results as given in PubChem BioAssay.
Results filed as inconclusive are left out. Activity calls are given as the source filed them.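 The calls were made as follows, unless noted: active = viability at or under a set limit in both replicates, limit being median viability minus 3 SD (cut at about 48% in these data, passing the limit was not always enough); inconclusive = at or under the limit in just one replicate; inactive = at or above the limit in both replicates.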

Experiments:
[1] = reducers of endogenous Her2 protein level, primary screen, SKBR3 breast tumor cells, AlphaScreen, ATP viability (AID 461;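 active = Her2 level under about 52% in both replicate screens, with viability over 70% of control, limit read from the data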;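 as to Her2 level: lower value means less Her2 protein in the cells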;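 as to viability: percent of carrier control wells set as 100% viability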); conditions: 18-24 h, measured here: SKBR3 viability, ATP luminescence, at 10 µM
[2] = target: Receptor tyrosine-protein kinase erbB-2 (Homo sapiens) (UniProt P04626); experiment: as above; conditions: 18-24 h, at 10 µM, stronger effect = lower value
Receptor tyrosine-protein kinase erbB-2 (Homo sapiens), sequence (P04626 whole entry, looked up): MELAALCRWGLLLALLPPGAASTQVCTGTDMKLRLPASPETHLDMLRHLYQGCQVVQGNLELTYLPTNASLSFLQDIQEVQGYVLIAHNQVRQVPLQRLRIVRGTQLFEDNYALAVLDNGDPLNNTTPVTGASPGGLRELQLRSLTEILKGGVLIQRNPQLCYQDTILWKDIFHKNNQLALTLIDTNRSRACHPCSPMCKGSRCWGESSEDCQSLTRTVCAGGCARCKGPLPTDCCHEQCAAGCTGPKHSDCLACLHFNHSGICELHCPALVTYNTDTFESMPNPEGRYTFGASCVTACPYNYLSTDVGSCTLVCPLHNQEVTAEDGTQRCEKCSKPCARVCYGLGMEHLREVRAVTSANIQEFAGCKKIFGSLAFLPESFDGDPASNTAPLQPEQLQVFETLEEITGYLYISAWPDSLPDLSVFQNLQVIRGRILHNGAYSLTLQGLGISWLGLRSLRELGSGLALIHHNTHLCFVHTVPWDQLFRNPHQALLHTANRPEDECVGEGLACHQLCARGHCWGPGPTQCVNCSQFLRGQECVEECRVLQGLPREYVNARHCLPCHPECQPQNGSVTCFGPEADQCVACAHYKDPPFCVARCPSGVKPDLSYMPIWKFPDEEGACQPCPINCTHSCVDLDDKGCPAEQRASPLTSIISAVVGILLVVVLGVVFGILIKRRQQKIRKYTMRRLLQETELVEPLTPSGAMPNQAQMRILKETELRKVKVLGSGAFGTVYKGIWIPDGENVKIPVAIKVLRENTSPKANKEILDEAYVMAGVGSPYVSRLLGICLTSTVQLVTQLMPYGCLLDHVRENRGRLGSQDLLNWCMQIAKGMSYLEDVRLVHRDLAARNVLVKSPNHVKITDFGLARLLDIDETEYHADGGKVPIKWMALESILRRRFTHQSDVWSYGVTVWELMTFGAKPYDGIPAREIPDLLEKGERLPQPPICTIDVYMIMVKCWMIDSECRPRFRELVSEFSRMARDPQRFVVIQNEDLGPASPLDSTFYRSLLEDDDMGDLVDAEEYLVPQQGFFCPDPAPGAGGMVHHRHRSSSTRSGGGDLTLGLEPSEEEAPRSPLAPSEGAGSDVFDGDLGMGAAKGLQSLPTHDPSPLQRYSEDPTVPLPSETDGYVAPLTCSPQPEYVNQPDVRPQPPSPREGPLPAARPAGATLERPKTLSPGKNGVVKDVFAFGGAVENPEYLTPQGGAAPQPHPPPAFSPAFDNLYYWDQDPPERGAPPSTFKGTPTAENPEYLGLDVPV

[3] = SK-BR-3 cell growth inhibitors, pilot screen, 24 h, human (AID 572;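 active = viability at or below 10% of carrier control in both of two separate runs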;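 also: compound exposure lasted between 18 and 24 h rather than exactly 24 h; 100% = carrier-treated control wells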); conditions: SK-BR-3 viability, CellTiter-Glo luminescence, at 10 µM, stronger effect = lower value
[4] = HUVEC growth inhibition – cell-based, human, primary screen (AID 575;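 active = viability at or below 30% in both replicate assays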;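 also: 100% = median of untreated cell wells with 0.1% DMSO on each plate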); conditions: HUVEC proliferation, CellTiter-Glo luminescence, 72 h; at 10 µM; stronger effect = lower value
[5] = growth inhibitors of H69AR lung tumor, primary screen, human, duplicate replicates (AID 580); conditions: H69AR lung tumor cells viability, ATP luminescence, 72 h; at 10 µM; stronger effect = lower value;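 also: 100% = mean luminescence of untreated wells and 0% = no signal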
[6] = reversal of MRP1-mediated doxorubicin resistance, pilot screen, H69AR cells, doxorubicin co-treatment (AID 601;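 active = viability loss from added drug above about 55%, and viability with drug at most 40%, in both replicates, limit read from the data, passing the limit was not always enough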); conditions: CellTiter-Glo, 72 h, at 10 µM; for differential viability (reversal): stronger effect = higher value
[7] = 384-well plate pilot, post-Golgi transport modulator project, inhibition of yeast transport mutant growth (AID 636; in the data active = inhibition above about 31%); conditions: absorbance 615 nm, about 18 h, stronger effect = higher value
[8] = growth suppression of yeast trafficking mutant, preliminary HTS, modulators of trafficking downstream of Golgi apparatus project, 1536-format plate, OD 615 nm (AID 637; in the data active = inhibition above about 30%); conditions: yeast transport mutant growth, absorbance 615 nm, 18 h; stronger effect = higher value
[9] = OD615 S. cerevisiae growth inhibition, permissive medium, pilot counter-assay, permissive growth control for S. cerevisiae lifespan shortening project (AID 705;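 active = growth inhibition above 25% in both replicates, a cutoff set 3 SD above the mean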); conditions: OD615, 24 h, at 10 µM, stronger effect = higher value
[10] = Restrictive medium S. cerevisiae growth inhibition, OD615, pilot screen of yeast lifespan reduction project, restrictive growth control (AID 706;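 active = growth inhibition above a set limit, 3 SD over mean compound inhibition, in both replicates, cut at about 43% in these data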;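 also: modified DeaD lifespan yeast strain shifted to restrictive glucose medium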); conditions: OD615, 48 h, at 10 µM, stronger effect = higher value
[11] = viability gain of MRP-1-high H69AR cells under doxorubicin, pilot screen, MRP-1 activator project, CellTiter-Glo, duplicate (AID 807;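 active = viability increase at or above a cutoff of the median across tested compounds plus 3 SD, cut at about 8.5% in these data, passing the limit was not always enough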;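 also: compound pretreatment 18-22 h then 72 h combined with doxorubicin; 0% = doxorubicin alone and 100% = vehicle without doxorubicin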); conditions: H69AR viability with doxorubicin, CellTiter-Glo luminescence; at 10 µM; stronger effect = higher value
[12] = growth suppression of beta-catenin knockout HCT116, pilot screen, human colon tumor cells (AID 823;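 active = cell viability at or below a set limit in both duplicate runs, the limit being the all-compound median minus 4 SD, cut at about 23% in these data, passing the limit was not always enough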;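 also: 0% = wells killed by 20 µM Hyamine and 100% = untreated DMSO cell wells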); conditions: CellTiter-Glo, 60 h, at 10 µM, stronger effect = lower value
[13] = growth suppression of PTEN-deleted HCT116, pilot screen, cell-based, HCT116 clonal line, CellTiter-Glo (AID 824;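 active = viability at or below 27.92% in each of two runs, the all-compound median minus 4 SD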;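 also: 0% = 20 µM Hyamine control and 100% = vehicle cell control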); conditions: 60 h, at 10 µM, stronger effect = lower value
[14] = inhibitors of the yeast RAM network, pilot screen, dse1pr::URA3 reporter, 5-FOA selection (AID 869;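 active = inhibition over a set limit, the all-compound mean plus 3 SD, in both replicate runs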;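 also: 0% = DMSO wells with no growth and 100% = 10 µM 1-NA-PP1 with full growth; RAM network block rescues cells from 5-FOA so hits raise OD615 growth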); conditions: S. cerevisiae dse1pr::URA3 5-FOA growth, OD615, 2 d; at 10 µM; stronger effect = higher value; strain carries analog-sensitive mutant Cbk1 kinase
[15] = RAM signaling pathway blockade in yeast – S. cerevisiae, Pdr1DBD-CYC8 efflux-inhibited sensitized strain, primary screen (AID 1298;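 active = RAM network inhibition above 8.4% in each of two replicates, 3 SD over the compound average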;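 also: 0% = DMSO untreated cells without growth and 100% = 10 µM 1-NA-PP1 full growth; higher means more yeast growth rescued from 5-FOA killing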); conditions: S. cerevisiae cbk1-as DSE1-URA3 strain, 5-FOA growth OD615, 2 d; at 50 µM; stronger effect = higher value
[16] = H69AR cells + 2 uM doxorubicin, measured here: viability with 2 uM doxorubicin, stronger effect = lower value
[17] = H69AR cells, compound alone cytotoxicity

CCOC(=O)C1CCN(c2c(NC3CCCc4ccccc43)c(=O)c2=O)CC1 (stereo not drawn)
87.7%: viability [6, 17]
87.2%: viability [6, 16]
inactive: Her2 level [2] 106% | viability [3] 82% | viability [4] 106% | viability [5] 87.7% | differential viability (reversal) ([6]; H69AR cells + 2 uM doxorubicin) 0.54% | inhibition [7] 1.41% | inhibition [8] 0.67% | growth inhibition [9] 6.77% | growth inhibition [10] -3.4% | viability increase [11] -1.77% | viability [12] 102% | viability [13] 96.8% | inhibition [14] -0.155% | RAM network inhibition [15] 0%
82%: viability [1]

CCOC(=O)c1ccc(NS(=O)(=O)c2ccc3c(c2)oc(=O)n3C)cc1
105%: viability [6, 16]
132%: viability [1]
113%: viability [6, 17]
inactive: Her2 level [2] 118% | viability [3] 132% | viability [4] 118% | viability [5] 113% | differential viability (reversal) ([6]; H69AR cells + 2 uM doxorubicin) 7.4% | inhibition [7] -0.77% | inhibition [8] -2.17% | growth inhibition [9] -0.745% | growth inhibition [10] 3.2% | viability increase [11] 1.82% | viability [12] 101% | viability [13] 86.4% | inhibition [14] 0.865% | RAM network inhibition [15] 2.11%

COc1cccc(C(=O)Nc2cc(C)c3c(=O)oc4ccccc4c3n2)c1
inactive: Her2 level [2] 62.5% | viability [3] 80.5% | viability [4] 57.6% | viability [5] 81.9% | differential viability (reversal) ([6]; H69AR cells + 2 uM doxorubicin) -19.4% | inhibition [7] -6.53% | inhibition [8] -4.67% | growth inhibition [9] -1.54% | growth inhibition [10] -1.12% | viability increase [11] 3.07% | viability [12] 85.2% | viability [13] 81.7% | inhibition [14] 2.74% | RAM network inhibition [15] 4.69%
81.9%: viability [6, 17]
101%: viability [6, 16]
80.5%: viability [1]

Cc1ccc2[nH]c(=O)c3cc(C(=O)NCCN4CCN(C)CC4)sc3c2c1
96%: viability [1]
87.3%: viability [6, 17]
inactive: Her2 level [2] 91.5% | viability [3] 96% | viability [4] 97.1% | viability [5] 87.3% | differential viability (reversal) ([6]; H69AR cells + 2 uM doxorubicin) 9.29% | inhibition [7] -1.03% | inhibition [8] 6% | growth inhibition [9] -9.77% | growth inhibition [10] 1.5% | viability increase [11] -3.64% | viability [12] 74.5% | viability [13] 81.8% | inhibition [14] 1% | RAM network inhibition [15] -1.95%
78%: viability [6, 16]

O=C(C1CCCN(S(=O)(=O)c2cccnc2)C1)N1CCn2c1nc1ccccc12 (stereo not drawn)
86.1%: viability [6, 16]
95.8%: viability [6, 17]
inactive: Her2 level [2] 103% | viability [3] 90.5% | viability [4] 105% | viability [5] 95.8% | differential viability (reversal) ([6]; H69AR cells + 2 uM doxorubicin) 9.65% | inhibition [7] 0.51% | inhibition [8] -0.33% | growth inhibition [9] 5.56% | growth inhibition [10] 4.04% | viability increase [11] 0.72% | viability [12] 101% | viability [13] 99.3% | inhibition [14] 0.46% | RAM network inhibition [15] 1.55%
90.5%: viability [1]

CCN(CC)C(=O)c1ccc(CS(=O)(=O)c2ccc(OC)cc2)o1
inactive: Her2 level [2] 116% | viability [3] 84.5% | viability [4] 99.2% | viability [5] 87.8% | differential viability (reversal) ([6]; H69AR cells + 2 uM doxorubicin) -0.895% | inhibition [7] 1.54% | inhibition [8] -6% | growth inhibition [9] -6.54% | growth inhibition [10] -7.93% | viability increase [11] -1.02% | viability [12] 97.4% | viability [13] 95.3% | inhibition [14] 1.96% | RAM network inhibition [15] 3.14%
88.7%: viability [6, 16]
84.5%: viability [1]
87.8%: viability [6, 17]

CCOc1ccc(NC(=O)CN(c2cc(C)cc(C)c2)S(=O)(=O)c2c(C)noc2C)cc1
74.7%: viability [6, 17]
74.2%: viability [6, 16]
inactive: Her2 level [2] 90.5% | viability [3] 94% | viability [4] 85.2% | viability [5] 74.7% | differential viability (reversal) ([6]; H69AR cells + 2 uM doxorubicin) 0.455% | inhibition [7] 1.67% | inhibition [8] -1.83% | growth inhibition [9] -19.5% | growth inhibition [10] -16.8% | viability increase [11] -3.54% | viability [12] 102% | viability [13] 97.2% | inhibition [14] 2.2% | RAM network inhibition [15] 8.99%
94%: viability [1]

COCCN(CCOC)c1ncnc2c1cnn2-c1ccccc1
112%: viability [1]
93.5%: viability [6, 16]
86.6%: viability [6, 17]
inactive: Her2 level [2] 99% | viability [3] 112% | viability [4] 88.4% | viability [5] 86.6% | differential viability (reversal) ([6]; H69AR cells + 2 uM doxorubicin) -6.92% | inhibition [7] -4.8% | inhibition [8] 4.33% | growth inhibition [9] -5.8% | growth inhibition [10] 1.92% | viability increase [11] 1.43% | viability [12] 107% | viability [13] 98.5% | inhibition [14] 0.505% | RAM network inhibition [15] 3.39%

COc1ccc(N2CCN(C(=O)C(C)(C)Oc3ccc(Cl)cc3)CC2)cc1
85%: viability [1]
78.6%: viability [6, 16]
inactive: Her2 level [2] 91.5% | viability [3] 85% | viability [4] 76.9% | viability [5] 68.4% | differential viability (reversal) ([6]; H69AR cells + 2 uM doxorubicin) -10.2% | inhibition [7] -1.07% | inhibition [8] -2.83% | growth inhibition [9] -6.29% | growth inhibition [10] 5.29% | viability increase [11] -4.56% | viability [12] 74.4% | viability [13] 71.7% | inhibition [14] 1.45% | RAM network inhibition [15] 9.33%
68.4%: viability [6, 17]
